From PubChem
Gal4-VP16 FLuc: VP16 counterscreen qHTS for inhibitors of ROR gamma transcriptional activity; Drosophila S2 Gal4-VP16 UAS-luciferase, luminescence, 20 h; Potency, µM (doses to about 53.6 µM), hits mostly inhibitors; 3.5% of 310,000 active; AID 2546, 2010;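 further: Gal4-VP16 expression switched on by copper sulfate through the metallothionein promoter; nearly all actives have a fitted effect of over 50% in size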
a7 integrin act: qHTS for Activators of Integrin-Mediated Alleviation for Muscular Dystrophy | Potency, µM (doses to about 38.3 µM), most hits filed as activators | alpha7betagal myoblasts, beta-gal FDG fluorescence, 48 h | AID 624291, 2012 | 0.064% of 350,000 active; further: nearly all actives have a fitted effect of over 60% in size
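alpha7betagal+/- myoblasts (passage 13, 250/well) treated 48 h at 37C with compounds at 1:260 dilution of DMSO stock. Lysed, then beta-galactosidase activity read as FDG fluorescence (ex 480/em 540) after 30 min, with pre-read for autofluorescence.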
RORg inh: qHTS for inhibitors of ROR gamma transcriptional activity; Nuclear receptor ROR-gamma (Mus musculus), P51450; Drosophila S2 Gal4-RORgamma UAS-luciferase reporter, 20 h; Potency, µM (titrated, usually from 53.6 µM), usual class: inhibitors; 5.4% of 310,000 active; AID 2551, 2010; further: nearly all actives have a fitted effect of over 60% in size
Target sequence (P51450 whole entry, looked up, the tested form may be a part): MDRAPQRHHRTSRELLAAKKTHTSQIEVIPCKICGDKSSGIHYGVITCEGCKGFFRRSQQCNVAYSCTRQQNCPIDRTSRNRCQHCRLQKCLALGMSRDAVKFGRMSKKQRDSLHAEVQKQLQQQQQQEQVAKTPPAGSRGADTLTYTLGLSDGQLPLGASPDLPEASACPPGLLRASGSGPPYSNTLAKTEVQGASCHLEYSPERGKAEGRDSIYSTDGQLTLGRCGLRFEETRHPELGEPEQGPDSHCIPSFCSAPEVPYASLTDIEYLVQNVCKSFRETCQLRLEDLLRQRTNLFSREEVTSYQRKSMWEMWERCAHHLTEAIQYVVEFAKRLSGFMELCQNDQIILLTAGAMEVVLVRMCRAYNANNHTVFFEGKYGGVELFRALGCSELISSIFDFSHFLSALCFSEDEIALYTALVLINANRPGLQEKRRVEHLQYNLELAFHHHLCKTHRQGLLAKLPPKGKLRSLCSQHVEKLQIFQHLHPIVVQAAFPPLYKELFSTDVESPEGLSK
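Luciferase reporter read in Schneider cells carrying Gal4-RORγ (mouse) and UAS-Photinus luciferase; cells given compound 1 h before 700 uM copper sulfate induction, then incubated 20 h at ambient temperature.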
Giardia kill: Small Molecules that selectively kill Giardia lamblia: qHTS. Giardia lamblia trophozoite viability. activity change, % at 7.66 µM, hits read low. 0.15% of 340,000 active; in the data active means activity change below about -80%; inconclusive means between about -30% and that limit;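 further: parasites exposed to compound for two days anaerobically before the ATP read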
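Anaerobic 48 hrs incubation at 37 deg C of 100 trophozoites/well with test compounds; ATPLite 1-Step luminescence, 15-30 min RT, reports cellular ATP as viability.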
ERG Ets-DNA blk: qHTS for Small Molecule Inhibitors of the ERG Ets/DNA interaction | Potency, µM (highest dose often 76.9 µM), most hits filed as inhibitors | 0.028% of 370,000 active | fluorescence polarization, His-ERG Ets domain / labelled DNA | Transcriptional regulator ERG (Homo sapiens), P11308; active means well fitted inhibition curve with a large enough effect in the polarisation, with a control signal flat; inconclusive means small, poorly fitted or top-dose-only effect, or effect the other way, or a change in a side signal; inactive means no such curve, though single readings can be large or run the other way; the % refers to the polarisation;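 further: polarization taken with two DNA probes labelled with fluorescein and Texas red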
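His-tagged ERG Ets domain (1 uM in the protein solution; 300mM KCl, 50mM Tris-HCl, 1mM EDTA, 1mM DTT, pH 7.5) received compound, then a probe mix of 5 nM fluorescein-DNA and 100nM Texas-615-DNA. Fluorescence polarization was read for both dyes.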
Numbers stand for hits; i = inactive; ? = inconclusive; nt = no result given; [ ] = another dose, or the depositor's remark. The full list was thinned out, with hits kept by preference. Unless noted, the call rests on the fitted dose curve; in most records, active means well fitted curve in the direction sought with a large enough effect; inconclusive means small, poorly fitted or top-dose-only effect, or another doubt; inactive means no such curve, though single readings can be large; an effect the other way counts as inactive or inconclusive.

SMILES	Gal4-VP16 FLuc	a7 integrin act	RORg inh	Giardia kill	ERG Ets-DNA blk
CNC(=O)C1(C(F)(F)F)CC(CCCO)CCCO1 (stereo not drawn)	i	nt	i	i	nt
S=C(NCCc1ccccc1)Nc1ncccn1	nt	i	nt	i	i
Cc1cccc(C)c1OCCCCc1c(C)n[nH]c1C	?	i	18µM	i	i
O=S(=O)(c1ccc(Br)s1)N1CCC(Cc2ccccc2)CC1	i	i	13µM	i	i
Cc1c(CCC(=O)N[C@@H](C)C(=O)O)c(=O)oc2cc3oc4c(c3cc12)CCCC4	?	i	i	i	i
O=C(Nc1cnn(Cc2ccc(F)cc2)c1)c1noc2c1CCCC2	i[10 µM]	i	?	i	i
O=C1C[C@H](c2ccc3ccccc3c2)N1S(=O)(=O)c1ccccc1[N+](=O)[O-]	i	nt	i	i	nt
CCOc1cccc(C(=O)Nc2ccc(NC(=O)c3cc4ccccc4o3)c(OC)c2)c1	?	i	?	i	i
COc1ccccc1NC1=C(C)C(=O)CC1	i	?	13µM	i	i
O=C(N/N=C/c1ccc([N+](=O)[O-])o1)c1cn2ccc3ccccc3c2n1	i	i	i	-95.3	i
O=C1C[C@@H]2c3c(cccc3CN1Cc1ccc(F)cc1)C[C@@H](O)[C@H]2O	nt	i	nt	i	i
COc1ccc(/C=N/n2c(C3CCCCC3)n[nH]c2=S)c(OC)c1	7.1µM	i	3.5µM	i	i
CCn1nnnc1-c1ccc(OC)c(S(=O)(=O)NCCc2ccccc2)c1	i	i[7.66 µM]	i	i	i
COc1ccc(NC(=O)COC(=O)CCNS(=O)(=O)c2ccc(Cl)cc2)cc1	i	i	i	i	i
O=C(OCn1ncc(Br)c(Br)c1=O)c1ccccc1Cl	5.6µM	i	6.3µM	i	i
COc1cc(Cl)ccc1NC(=S)N(CCCN1CCOCC1)Cc1cn(C)c2ccccc12	?	i	11µM	i	i
Cc1ccc(-n2nnnc2-c2cnc(N3CCCC3)nc2C(F)(F)F)cc1	16µM	i	?	i	i
Cc1cc(=O)[nH]c(SCC(=O)Nc2nc(-c3ccccc3)c(-c3ccccc3)o2)n1	i	i	i	i	i
O=C(Nc1cccc(-c2nc3cccnc3s2)c1)c1cccc(Br)c1	nt	nt	nt	nt	i
COc1ccc2c(CNC3CCCCCC3)c(C(=O)O)n(Cc3ccccc3F)c2c1	nt	nt	nt	nt	i
NS(=O)(=O)c1cccc(NS(=O)(=O)c2ccc(/C=C/C(=O)OCC(=O)c3ccccc3)cc2)c1	i	i	i	i	i
COc1cccc2cc(C(=O)Oc3ccccc3)c(=O)oc12	10µM	i	?	i	i
CCC(=O)NC(=S)Nc1ccc(NC(=O)c2cc3ccccc3o2)c(OC)c1	?	i	4.5µM	i	i
CC1(C)CCC(=NNC(N)=S)CC1	nt	i	nt	i	nt
O=C(CCNC(=O)c1ccc(Br)cc1)Nc1nccs1	i	i	i	i	i
SMILES	Gal4-VP16 FLuc	a7 integrin act	RORg inh	Giardia kill	ERG Ets-DNA blk
Nc1nonc1-n1nnc(C(=O)N/N=C/c2ccccc2)c1CSc1ccccc1	i	i	i	i	i
Cc1nn(CCC#N)c2nc(-c3ccccc3)cc(C(F)(F)F)c12	i	i	i	i	i
O=C(Nc1cccc(Cl)c1)Nc1sccc1-c1nc2ccccc2s1	i	i	?	i	i
Cn1cnc([N+](=O)[O-])c1Oc1cccc(O)c1	13µM	i	i	i	i
Fc1ccccc1/C=N/Nc1nc(-c2ccccn2)nc2ccccc12	0.5µM	nt	0.25µM	nt	nt
O=C(COc1ccccc1Cl)Nc1ccccc1C(=O)N1CCCCC1	i	?	i	i	i
COc1cc(NC(=S)N2CCN(c3ccccn3)CC2)cc(OC)c1	?	i	11.2µM	?	i
Cn1c(Cn2nnc3ccccc32)nnc1SCC(=O)Nc1nccs1	?	?	i	i	i
CC(=O)C1CCC2C3CCC4CC(=O)CCC4(C)C3C=CC12C (stereo not drawn)	nt	?	nt	i	i
CN(Cc1ccccc1F)C(=O)c1ccccc1Sc1ccccc1C#N	i	i	i	i	i
Cc1ccccc1N=CC1=C(O)c2ccccc2C1=O	1.3µM	?	0.2µM	?	i
CN(C)CCCN(C(=O)CCOc1ccccc1)c1nc2c(F)cccc2s1	i	i	8.9µM	i	i
Cc1ccccc1-c1nc(CS(=O)(=O)CC(=O)NCCCc2ccccc2)c(C)o1	nt	nt	nt	nt	i
O=C(c1ccco1)N1N=C2CCCCCC2C1(O)C(F)(F)F (stereo not drawn)	1µM	i	0.631µM	i	i
COc1cccc2cc(-c3ccccc3)oc12	nt	i	nt	i	i
Cc1ccc(NC(=O)Cn2c(=O)oc3cc(S(=O)(=O)N4CCC(C)CC4)ccc32)cc1C	20µM	i	i	i	i
CCOC(=O)c1c(C)[nH]c(C)c1S(=O)(=O)N1CCC(C(=O)NCc2ccc(N(C)C)cc2)CC1	nt	nt	nt	nt	i
O=C(CSc1nnc(CNc2ccc(Cl)cc2)o1)Nc1nc2ccccc2s1	?	i	14µM	i	i
Cc1n[nH]c(C)c1CCCCOc1ccccc1F	?	i	?	i	i
COc1ccc(C2c3ccc4ccccc4c3Oc3ncn(CCO)c(=N)c32)cc1 (stereo not drawn)	?	i	?	i	i
COc1ccc(NC(C)=O)cc1NC(C)c1nc2sc(C)c(C)c2c(=O)[nH]1 (stereo not drawn)	i	i	10µM	i	i
Cc1cccn2cc(COc3cccc([N+](=O)[O-])c3)nc12	i	i	i	i	i
Cc1cccc(NC(=O)c2cnc3ccccn3c2=O)c1	?	i	2.5µM	?	i
Cc1ccc(C(C)C)cc1S(=O)(=O)NCc1cccnc1	18µM	i	?	i	i
CCCCn1nnc(NC(=S)NC(=O)c2ccc(-c3cccc(Cl)c3Cl)o2)n1	1.1µM	i	1.3µM	i	i
SMILES	Gal4-VP16 FLuc	a7 integrin act	RORg inh	Giardia kill	ERG Ets-DNA blk
CC(C)Cc1cc(CN2CCCC(CO)(Cc3cccc(Cl)c3)C2)[nH]n1 (stereo not drawn)	i	i	i	i	i
Cc1ccc(-n2c(Cc3ccccc3)n[nH]c2=S)cc1	10µM	i	4µM	i	i
CC(=O)Nc1ccc(C2NC(C(=O)O)CCC2C)cc1 (stereo not drawn)	i[10 µM]	nt	i[10 µM]	nt	nt
Cc1cc(C(=O)COC(=O)c2ccccc2Br)c(C)n1CC1CCCO1 (stereo not drawn)	8.91µM	i	14.1µM	?	i
O=C(Nc1ccccc1)Nc1sccc1-c1nc2ccccc2s1	i	i	7.9µM	i	i
Cc1ccc(-c2noc(CSc3ccccc3)n2)cc1	2µM	i	?	i	i
